# AHR act: AHR activators, primary screen, cell-based, luminescence, luciferase reporter, human; AHR-responsive luciferase reporter cells; activation, % at 5 µM; actives 2.5% (n = 320,000); in the data active means activation above about 47%;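 further: 0% = vehicle wells and 100% = reference agonist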
# hgDAF12 agonist: H. glycines DAF-12 receptor agonists, primary screen, cell-based, luminescence, HEK293, GAL4 fusion, UAS-luciferase. HEK293 GAL4-hgDAF12 UAS-luciferase reporter, agonist luminescence; normalized to butyrate control. activation, % at 6.8 µM. actives 1.8% (n = 370,000). AID 687014, 2013;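 active means activation above a cutoff set at the mean of all screened compounds plus 3 SD, cut at about 10% in these data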;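 further: 0% = DMSO wells and 100% = sodium butyrate wells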
# DAX1 inh-1: DAX1 (NR0B1) inhibitors on StAR promoter, primary screen, cell-based, luminescence, SF-1 (NR5A1), full-length DAX-1 | HEK293T StAR-luciferase reporter, SF-1/DAX-1 repression relief | inhibition, % at 6.8 µM | actives 1.1% (n = 370,000) | AID 652010, 2013;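 active means inhibition above the mean over all tested compounds plus 3 SD, cut at about 3.6% in these data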;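 further: 0% = DAX-1 cells with DMSO and 100% = cells lacking DAX-1 with DMSO; higher inhibition means more luminescence from relief of DAX-1 repression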
# ssDAF12 agonist: S. stercoralis DAF-12 nuclear receptor activators, primary screen, cell-based, luminescence, HEK293, GRIP1 co-expression, lit1-tk-luc | Nuclear hormone receptor DAF-12 (Strongyloides stercoralis) | HEK293 ssDAF-12/GRIP1 lit1-tk-luc reporter; % of 3 µM dafachronic acid response | activation, % at 6.8 µM | actives 1% (n = 370,000);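 active means activation above the mean over all tested compounds plus 3 SD, cut at about 0.9% in these data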;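 further: 0% = DMSO-only wells and 100% = 3 µM delta7-dafachronic acid wells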
# hcDAF12 agonist: H. contortus DAF-12 nuclear receptor activators, primary screen, cell-based, luminescence, HEK293, lit1-tk-luc reporter. activation, % at 6.8 µM. actives 1.4% (n = 370,000). HEK293 hcDAF-12 lit1-tk-luc reporter; 0% DMSO, 100% Δ7-dafachronic acid;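 active means activation above the mean of all tested compounds plus 3 SD, cut at about 5.5% in these data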;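 further: 100% = response to 3 µM Δ7-dafachronic acid high control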
# DAX1 inh-2: DAX1 (NR0B1) inhibitors, primary screen, cell-based, HEK293, Gal4-DAX1, luciferase luminescence; actives 0.99% (n = 340,000); inhibition, % at 6.75 µM; Nuclear receptor subfamily 0 group B member 1 (Homo sapiens), P51843; HEK293 Gal4-DAX1 luciferase reporter;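 active means inhibition above the mean over all tested compounds plus 3 SD, cut at about 4.2% in these data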;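 further: 0% = DAX1-transfected cells with DMSO and 100% = empty-vector control cells with DMSO; inhibition shows as a rise in luminescence from relieved DAX1 repression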
# Target sequence (P51843 207-470 limits assumed): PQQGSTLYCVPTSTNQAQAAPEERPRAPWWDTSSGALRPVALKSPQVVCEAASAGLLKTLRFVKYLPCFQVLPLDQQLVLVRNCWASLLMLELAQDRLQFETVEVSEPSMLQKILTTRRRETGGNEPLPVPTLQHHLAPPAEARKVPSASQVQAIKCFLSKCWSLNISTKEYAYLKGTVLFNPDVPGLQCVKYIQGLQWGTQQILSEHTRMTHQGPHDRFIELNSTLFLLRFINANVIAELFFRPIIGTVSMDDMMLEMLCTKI
# Starred values were filed as active, the others as inactive; x = no result shown. Compounds with a hit are over-represented: about 5.7% of the library has one in this group of screens.
SMILES,AHR act,hgDAF12 agonist,DAX1 inh-1,ssDAF12 agonist,hcDAF12 agonist,DAX1 inh-2
COc1cc(C(=O)NCC(=O)OCCN2C(=O)c3ccccc3C2=O)cc(OC)c1OC,-2,0,0,-1,-1,0
Cc1ccn(CCC(=O)NC2CC(C)(C)Cc3c2cnn3-c2ccccc2C)n1 (centres undefined),-1,2,3.8*,-1,3,1
CCn1c(SCC(=O)Nc2ccc(NC(C)=O)cc2)nc2c([nH]c3ccccc32)c1=O,21,1,0,1.1*,5.6*,1
Nc1ccc(C(=O)OCCc2ccccc2)cc1,-2,13*,1,0,2,5.1*
CC(C)n1c(NCc2nc3ccccc3n2C)nc2ccccc21,15,1,0,0,0,1
O=c1cc(-c2ccccc2)nc2nc(-c3ccccc3)[nH]n12,74*,9,1,0,1,2
COc1cccc(Nc2nc(-c3ccccc3)nc3ccccc23)c1,54*,0,-1,-1,-1,-1
CCOc1ccccc1NC(=O)c1ccc2c(c1)C(=O)N(CC1CCCO1)C2=O (centres undefined),73*,-1,1,-2,-2,1
CCN(CC)C(=O)c1ccc2nc3ccccc3nc2c1,38,4,0,0,1,2
O=C(Cn1c(=S)[nH]c2ccccc2c1=O)NCCc1ccccc1,79*,1,1,-1,1,1
O=C(Nc1ccc(Cl)cc1Cl)c1ccc2ncsc2c1,-2,8,2,0,2,3
Nc1cc(=O)[nH]c(SCCNS(=O)(=O)c2ccccc2)n1,-1,3,0,0.9*,3,-2
COc1ccc(OC)c(/C=C/C(=O)Nc2ccc3c(c2)CCC3)c1,31,4,0,-1,-4,-1
O=C(COCc1ccncc1)N1CCN(c2ccc(F)cc2Cl)CC1,x,-2,-2,-2,-2,x
CCc1ccc(/C(C)=N\Nc2ccc([N+](=O)[O-])cc2)cc1,15,6,0,0,1,4.3*
COc1cccc(C2CC(c3ccccc3)Nc3ncnn32)c1 (centres undefined),0,2,0,-1,2,0
O=C(COC(=O)c1cncc(Br)c1)Nc1ccc(N2CCCCC2)cc1,25,1,-1,1.8*,4,1
COc1ccc(OC)c2sc(NC(=O)c3ccc(Br)s3)nc12,25,1,0,-1,-1,-1
Cc1ccc(NC(=O)CCl)cc1S(=O)(=O)N1CCCCCC1,-2,-11,-2,-1,-1,0
Cc1cc(NC(=O)CC(C)(C)C)nc2c1c(=O)oc1ccccc12,22,0,0,-1,6.3*,0
COc1ccc(Cn2c(=N)c(C(=O)NCC3CCCO3)cc3c(=O)n4ccccc4nc32)cc1 (centres undefined),0,7,-1,-1,5.7*,1
COc1cc(-c2[nH]ncc2CN2CCN(c3cccc(C)n3)CC2)cc(OC)c1OC,2,-4,-1,-2,-1,-1
COc1ccc(Nc2nc(-c3sc(C)nc3C)cs2)cc1,44,1,-1,-2,-3,-2
CCOC(=O)c1[nH]c2ccccc2c1NC(=S)Nc1cccc(C)c1C,56*,0,1,0,6.2*,2
Cc1sc(NC(=O)C2=COCCO2)nc1-c1ccc(F)cc1,52*,1,-1,-1,1,-1
COc1cccc(C(=O)CSc2nccn2C)c1,21,3,0,0,1,4
